Assay results taken from PubChem BioAssay AID777 (Sanford-Burnham Center for Chemical Genomics, 2007).
In all, about 96,000 compounds went through this assay and about 19,000 (20%) were called active. Only a sample is shown. A number with no mark means an inactive call.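 Rule for the calls: active = blocking of liver enzyme CYP2C9 beyond about 50% at 5 µM (limit read from the data); inactive = the rest.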

Target: Cytochrome P450 2C9 (Homo sapiens) (UniProt P11712)
Assay: blockers of cytochrome P450 2C9 activity – biochemical, luminescence, ADME assay, primary screen (AID 777)
Conditions: CYP2C9 Supersomes, luciferin-H conversion, at 5 µM, hits give high values

Sequence of Cytochrome P450 2C9 (Homo sapiens) (P11712 whole entry, looked up): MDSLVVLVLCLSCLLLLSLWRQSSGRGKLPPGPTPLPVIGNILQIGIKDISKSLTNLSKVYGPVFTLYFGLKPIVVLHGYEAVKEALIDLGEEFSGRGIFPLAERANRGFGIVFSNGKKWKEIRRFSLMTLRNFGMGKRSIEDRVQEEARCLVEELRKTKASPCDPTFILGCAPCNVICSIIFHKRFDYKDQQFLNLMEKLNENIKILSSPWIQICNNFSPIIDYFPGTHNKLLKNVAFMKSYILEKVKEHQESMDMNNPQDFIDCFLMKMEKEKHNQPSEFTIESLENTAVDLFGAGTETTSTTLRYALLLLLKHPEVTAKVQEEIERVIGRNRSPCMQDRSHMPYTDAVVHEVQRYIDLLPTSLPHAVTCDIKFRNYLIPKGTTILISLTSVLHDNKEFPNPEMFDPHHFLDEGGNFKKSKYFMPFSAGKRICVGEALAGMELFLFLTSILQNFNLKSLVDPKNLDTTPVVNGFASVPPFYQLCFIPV

First: CC(=O)Nc1nonc1-c1nc2ccccc2n1Cc1ccccn1
Second: Cc1cc(NC(=O)c2cnn3cccnc23)n(-c2ccccc2)n1
The inhibition of the first is lower: 7.4% for the first, 32% for the second.

Going from `COc1ccccc1N1CCN(C(=O)c2cc(-c3ccc(Br)cc3)on2)CC1` to `COc1ccccc1N1CCN(C(=O)CSc2nnc(-c3ccoc3C)o2)CC1`, the inhibition rises from -12% to 25.8%.

First: CN1CCN(CCCNC(=O)c2cc3c(=O)oc4ccccc4c3s2)CC1
Second: Cc1nc(N2CCCC2C(=O)O)c2oc3ccccc3c2n1 (stereo not given)
The inhibition of the first is lower: -15.9% for the first, -6.6% for the second.

Going from `COc1ccc(OCC(=O)NCCc2ccc(S(N)(=O)=O)cc2)cc1` to `CC(C)NS(=O)(=O)c1ccc(OCC(=O)Nc2ccc3c(c2)OCCO3)cc1`, the inhibition falls from 41.9% to 40.9%.

Going from `COc1ccc(-c2cc(C)nc3nc(N)nn23)cc1` to `COc1ccc(C2C=C(c3ccc(Br)cc3)Nc3nc(NS(C)(=O)=O)nn32)cc1` (stereo not given), the inhibition rises from -29.3% to -11.7%.

Going from `Cc1cccc(N2C(=O)c3cccnc3C2=O)c1` to `Cc1ccc(N2C(=O)c3ccccc3C2(O)c2ncc[nH]2)cc1` (stereo not given), the inhibition falls from 3.1% to -0.7%.

First: CCOC(=O)c1[nH]c2ccc(OC)cc2c1NC(=O)N1CCOCC1
Second: Cc1c(C(=O)CN2CCOCC2)[nH]c2ccccc12
The inhibition of the first is higher: -9.2% for the first, -15.8% for the second.

First: Cc1ccc(OCC(O)CN2CCN(CC(O)COc3ccc(C)cc3Cl)CC2)c(Cl)c1 (stereo not given)
Second: CS(=O)(=O)N(CC(=O)N1CCN(Cc2ccc3c(c2)OCO3)CC1)c1ccc2c(c1)OCO2
The inhibition of the first is lower: -10.1% for the first, 7.2% for the second.

Compared with `CCCS(=O)(=O)Nc1c(C(=O)O)[nH]c2ccccc12`, `COC(=O)c1[nH]c2ccc(Br)cc2c1NC(=O)Oc1ccccc1` is lower in inhibition: 33.7% for the first, 4.5% for the second.

Compared with `CCCCCCCCOC1OC(CO)C(O)C(O)C1NC(C)=O` (stereo not given), `CCCCCOC(=O)NCCOC(=O)Nc1ccc(C(=O)OCC)cc1` is higher in inhibition: -2.6% for the first, 48% for the second.

Compared with `COC(=O)c1ccc(C(=O)Nc2cc(Cl)ccc2Cl)cc1NC(=O)c1ccccc1C`, `CC(=O)c1nn(-c2cccc(Br)c2)cc1C(=O)c1cccc2ccccc12` is lower in inhibition: -13.7% for the first, -72% for the second.

Going from `CCOCC(=O)Nc1cc(OC)c(Cl)cc1OC` to `COc1cc(OC)c(/C=N/NC(=O)c2ccc([N+](=O)[O-])cc2)cc1Br`, the inhibition falls from 13.3% to 1.8%.

Going from `O=C(CSC1=Nc2ccccc2C2=NC(c3ccccc3)C(=O)N12)NCC1CCCO1` (stereo not given) to `COc1ccccc1NC(=O)CSc1nnc(Cn2nnc(-c3ccccc3)n2)n1-c1ccccc1`, the inhibition rises from 39.3% to 40.2%.

Compared with `CCOC(=O)c1cc2occc2n1CC(=O)NC1CCC(C)CC1` (stereo not given), `CCOC(=O)C1CCN(Cc2coc3ccc(Cl)cc3c2=O)CC1` is lower in inhibition: 22% for the first, -49.2% for the second.

Compared with `O=C1/C(=C\Nc2ccccc2)CCN1c1ncccn1`, `COc1cccc(N(CC(=O)N2CCc3ccccc3C2)S(C)(=O)=O)c1` is higher in inhibition: 3.1% for the first, 14.5% for the second.

First: CCOC(=O)CSc1nccc(N(C)C)c1C#N
Second: CCOC(=O)C1CCN(C(=O)Cn2cc(C#N)c3ccccc32)CC1
The inhibition of the first is lower: -35% for the first, -6.6% for the second.

Compared with `Cc1c(CCO)c(=O)n(-c2ccccc2)n1S(=O)(=O)c1ccc(F)cc1`, `CCN(CC(=O)Nc1ccccc1OC)C(=O)Cn1cnc2ccccc2c1=O` is lower in inhibition: 37.6% for the first, 14.4% for the second.

First: O=C(O)CCC(=O)NCc1ccc(C(=O)O)cc1
Second: O=C1CCC(C(=O)Nc2ccc(OC(F)F)cc2)N1 (stereo not given)
The inhibition of the first is higher: 6.1% for the first, 1.2% for the second.

Going from `COc1ccc(NC(=O)c2c(SC)nsc2SC)cc1` to `CCOC(=O)c1sc(=S)n(-c2cccc(OC)c2)c1N`, the inhibition falls from 12.2% to -20.4%.

Going from `CCCc1ccc(OCc2ccc(C(=O)N/N=C/c3cccc([N+](=O)[O-])c3)o2)c(OC)c1` to `COc1ccc(CCN(C)CCN2C(=O)c3ccccc3C2=O)cc1OC`, the inhibition rises from -10.7% to -9.6%.

Compared with `CCCCNc1nc2ccccc2nc1NS(=O)(=O)c1cccs1`, `CCN(CC)CCN1C(=O)C(=O)/C(=C(/O)c2ccc(OC)c(OC)c2)C1c1ccccn1` (stereo not given) is lower in inhibition: 32.1% for the first, -10.7% for the second.

Going from `CC(=O)N1CCN(CCN=CC2=C(O)CC(C)(C)CC2=O)CC1` to `CC1(C)CC(=O)C(C=NCCC2=CCCCC2)=C(O)C1`, the inhibition falls from 4% to 0.7%.

First: CC(C)COC(=O)C1C2C=CC3(CN(C(C)c4ccc(Br)cc4)C(=O)C13)O2 (stereo not given)
Second: CS(=O)(=O)N(CC(=O)N1CCN(Cc2ccccc2)CC1)c1ccc2c(c1)OCCO2
The inhibition of the first is higher: 9.2% for the first, -0.9% for the second.

Going from `CCCCCCSc1nsc(N)n1` to `Cc1cccc(N(CC(=O)N2CCOCC2)S(C)(=O)=O)c1`, the inhibition rises from 1.5% to 3.8%.

In the case of `COc1ccccc1N1CCN(C(=O)c2c(-c3c(Cl)cccc3Cl)noc2C)CC1`, the inhibition is reported as 88% (active).
`Cc1ccc(CNC(=O)COc2ccc(S(=O)(=O)NC(C)C)cc2)cc1` was tested, and the inhibition was 52.7% (active).
In the case of `Cc1c(C(=O)N2CCOCC2)[nH]c2ccc(OCc3ccccc3)cc12`, the inhibition is reported as 72.7% (active).
With `COC(=O)c1[nH]c2ccccc2c1NS(=O)(=O)c1ccc(OC)cc1OC` the inhibition was 74.8% (active).
With `CC(C)C1N=C2c3ccccc3N=C(SCC(=O)c3ccc(O)c(O)c3)N2C1=O` (stereo not given) the inhibition was 51.3% (active).
For `CCOC(=O)CCc1c(C)c(C#N)c2[nH]c3ccccc3n2c1=O`, the inhibition was 64.1% (active).
`CCCc1nc(SCC(=O)Nc2ccccc2OC)c2c(=O)n(C)c(=O)n(C)c2n1` was tested, and the inhibition was 70.3% (active).
For `N#Cc1cc([N+](=O)[O-])ccc1Oc1cccc(/C=N/NC(=O)c2ccc(Cl)cc2)c1`, the inhibition was 59.3% (active).
With `CC1(C)CC(=O)C(C=NCCN2CCN(C(=S)Nc3cccc(Cl)c3)CC2)=C(O)C1` the inhibition was 51.8% (active).
In the case of `COc1ccc(CCN2C(=O)c3[nH]nc(-c4ccccc4O)c3C2c2ccc(C)cc2)cc1OC` (stereo not given), the inhibition is reported as 58% (active).
In the case of `CC1CCN(C(=O)CN(c2ccc(Oc3ccccc3)cc2)S(C)(=O)=O)CC1`, the inhibition is reported as 50.7% (active).
With `CS(=O)(=O)N(CC(=O)N1CCN(c2cccc(Cl)c2)CC1)c1ccccc1` the inhibition was 54.7% (active).
